Jurkat NFkB inh – inhibitors of induced NF-kB luciferase reporter, primary screen, TCR NF-kB activation inhibitor project, cell-based, luminescence, uHTS | Jurkat, PMA/ionomycin-induced NF-kB luciferase reporter | inhibition, % at 4 µM | hit rate 0.53% among 330,000; in the data active = inhibition above about 50%
697 NFkB inh – inhibitors of PMA/ionomycin-induced NF-kB reporter, 697 cells, primary screen, B-cell NF-kB inhibitor project, cell-based, luminescence, uHTS; 697 B-cell NF-kB luciferase reporter, 16 h; inhibition, % at 4 µM; hit rate 0.33% among 330,000; in the data active = inhibition above about 35%
KLF5 inhibitor – KLF5 expression inhibitors, primary screen, DLD-1 cells, luminescence; DLD-1 KLF5 promoter-luciferase reporter; inhibition, % at 5 µM; hit rate 0.23% among 290,000; AID 1700, 2009;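 active = inhibition above a per-plate limit of that plate's mean compound inhibition plus 3 SD, cut at about 60% in these data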;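 note: 0% = DMSO wells and 100% = LY294002 at 200 µM; higher means less KLF5 promoter-driven luciferase light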
ANO1 activ – TMEM16A chloride channel activators or potentiators, primary screen, cell-based, HTS. Anoctamin-1 (Mus musculus), Q8BHY3. HEK293 TMEM16A/YFP-H148Q/I152L, iodide quench fluorescence; hits give low values. B-score at 10 µM. hit rate 0.3% among 340,000. AID 623877, 2012;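 active = fluorescence-ratio B-score plate-corrected deviation score at least 3 library SD below zero, with starting fluorescence score within 5 deviations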;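 note: channel opened by trigger with iodide after compound preincubation; score built on the fluorescence ratio of max minus min over baseline; more negative score means more quench and so TMEM16A activation or potentiation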
aSyn 5UTR inh – MLPCN primary screen, SNCA 5' untranslated region; inhibition, % (tested at 7.5 µM); alpha-synuclein 5'UTR reporter, inhibitor activity; hit rate 0.82% among 300,000; in the data active = inhibition above about 60%;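 note: H4 neuroglioblastoma cells stably carrying SNCA 5'UTR luciferase fusion; 0% = DMSO wells and 100% = positive control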
TMEM16A inh – TMEM16A chloride channel inhibitors, primary screen, cell-based, HTS. Anoctamin-1 (Mus musculus), Q8BHY3. HEK293 TMEM16A/YFP iodide influx fluorescence, ionomycin. normalized B-score (activity score, 25-100; higher = stronger inhibition) at 10 µM. hit rate 1.2% among 310,000. AID 588511, 2011;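 active = ratio plate-corrected score three or more library SD toward inhibition, starting fluorescence score within five deviations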;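 note: score derived from kinetic fluorescence span divided by baseline fluorescence per well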
Jurkat NFkB conf – PMA/ionomycin-induced NF-kB reporter inhibitors, Jurkat retest, confirmation, T-cell NF-kB inhibitor project, cell-based, luminescence, single concentration. Jurkat NF-kB luciferase, 16 h. hit rate 27% among 2,700. shares compounds with Jurkat NFkB inh. inhibition, % at 4 µM;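 active = inhibition reaching about 45% at 4 µM in either replicate, limit read from the data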;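 note: plate controls were PMA/ionomycin stimulated DMSO wells for no effect and unstimulated DMSO wells for full effect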
697 NFkB conf – PMA/ionomycin-induced NF-kB reporter inhibitors, 697 retest, confirmation, B-cell NF-kB inhibitor project, cell-based, luminescence, single concentration. 697 B-cell NF-kB luciferase, 16 h. inhibition, % at 4 µM. shares compounds with 697 NFkB inh. hit rate 35% among 2,000; in the data active = inhibition mostly above about 28%, no sharp cut-off; inactive = mostly below about 22%
TMEM16A reconf – TMEM16A chloride channel inhibitors, confirmation, cell-based, re-confirmation; shares compounds with TMEM16A inh; HEK293 TMEM16A/YFP-H148Q, iodide quench fluorescence; ionomycin added to raise cell calcium; AID 652189, 2013; inhibition, % at 10 µM; hit rate 39% among 2,300;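 active = mean duplicate percent inhibition, scaled so buffer wells are 0 and the reference blocker 100, over three buffer SD above buffer mean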
HEK293 Ca mobil – calcium mobilization in TMEM16A/YFP HEK293 cells, confirmation, counter-screen for TMEM16A inhibitor project; shares compounds with TMEM16A inh; Fluo4 calcium mobilization; hit rate 2% among 2,300; calcium response (% of ionomycin), % at 10 µM;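 active = duplicate-averaged calcium signal over 20% of the ionomycin maximum, relative to buffer baseline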;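 note: each well's signal is peak minus trough fluorescence divided by its pre-addition baseline; 0% = buffer wells and 100% = ionomycin wells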
YFP-HEK293 quench – iodide YFP quench changes in parental YFP-HEK293, counter-screen for TMEM16A inhibitor project, cell-based; ionomycin; 2,300 tested, under 10 active; YFP ratio F(max-min)/F0 at 10 µM; shares compounds with TMEM16A inh;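 active = yellow fluorescent protein signal ratio exceeding the buffer control mean by over 5 SD of those controls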;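 note: ratio is mean of duplicate wells from kinetic YFP trace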
ClC-1 inh – ClC-1 chloride channel inhibition, selectivity assay for TMEM16A inhibitor project, cell-based, voltage-dependent ClC-1; shares compounds with TMEM16A inh; CHO ClC-1-YFP, iodide influx fluorescence quench; iodide control reads 0, buffer control 100; ratio percent, % at 10 µM; 2,300 tested, under 10 active; AID 652236, 2013;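 active = duplicate-mean ratio percent above the mean of iodide-only control wells, which defines zero, plus 5 of their SD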;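 note: higher percent means stronger block of ClC-1 iodide influx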
Target sequence (P35524 whole entry, looked up): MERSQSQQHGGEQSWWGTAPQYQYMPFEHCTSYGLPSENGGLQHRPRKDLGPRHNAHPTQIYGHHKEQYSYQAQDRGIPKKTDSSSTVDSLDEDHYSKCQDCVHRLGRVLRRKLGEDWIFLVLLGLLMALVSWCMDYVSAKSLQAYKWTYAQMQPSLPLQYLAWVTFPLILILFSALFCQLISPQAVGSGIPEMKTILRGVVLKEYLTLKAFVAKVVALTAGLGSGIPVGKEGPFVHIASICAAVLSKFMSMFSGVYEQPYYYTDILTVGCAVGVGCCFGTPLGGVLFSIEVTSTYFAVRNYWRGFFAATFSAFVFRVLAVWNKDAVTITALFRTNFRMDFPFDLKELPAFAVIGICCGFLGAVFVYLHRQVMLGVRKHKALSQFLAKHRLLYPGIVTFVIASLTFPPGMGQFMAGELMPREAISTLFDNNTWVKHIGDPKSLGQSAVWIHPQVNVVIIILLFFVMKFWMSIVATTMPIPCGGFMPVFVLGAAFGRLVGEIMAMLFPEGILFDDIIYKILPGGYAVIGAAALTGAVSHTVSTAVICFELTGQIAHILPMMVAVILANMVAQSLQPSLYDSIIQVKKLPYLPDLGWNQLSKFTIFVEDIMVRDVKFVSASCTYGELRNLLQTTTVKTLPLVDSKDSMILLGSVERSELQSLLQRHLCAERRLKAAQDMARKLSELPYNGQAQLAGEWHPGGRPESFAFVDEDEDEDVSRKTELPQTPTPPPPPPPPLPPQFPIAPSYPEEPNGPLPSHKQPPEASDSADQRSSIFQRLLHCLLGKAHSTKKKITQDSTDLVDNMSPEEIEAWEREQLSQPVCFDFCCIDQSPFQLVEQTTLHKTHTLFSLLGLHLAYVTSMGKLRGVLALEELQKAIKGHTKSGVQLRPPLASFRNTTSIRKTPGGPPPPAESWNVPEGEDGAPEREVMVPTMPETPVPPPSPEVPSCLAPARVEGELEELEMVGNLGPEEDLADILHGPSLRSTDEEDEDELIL
Starred values were filed as active, the others as inactive; i = inactive; x = not tested or not shown. Rows were chosen to be rich in hits. Some 2.5% of all compounds tested hit in one or more screens of this group.

SMILES	Jurkat NFkB inh	697 NFkB inh	KLF5 inhibitor	ANO1 activ	aSyn 5UTR inh	TMEM16A inh	Jurkat NFkB conf	697 NFkB conf	others
COc1ccc(/C=N/NC(=O)c2c(C)nc3ccc(Br)cn23)cc1OC	22	-5	15	i	-27	i	x	x
O=C(CCS(=O)(=O)c1ccccc1)Nc1ccc(-c2nc3ccccc3s2)cc1	-161	-382	-183	i	0	i	-96	-275
O=C(Nc1nc(-c2ccc(F)c(F)c2)cs1)c1ccc(OCC2CCCO2)cc1 (configuration not stated)	58*	50*	10	i	17	25*	63*	33*	TMEM16A reconf=i;HEK293 Ca mobil=i;YFP-HEK293 quench=-1.2;ClC-1 inh=-7
O=C(O)c1cccc(COc2ccccc2Cl)c1	82*	67*	x	i	103*	i	78*	43*
COc1cc(C=O)ccc1OC(=O)Nc1ccccc1	-9	-2	x	i	-44	i	x	x
COc1cccc(-c2nc(-c3cccs3)no2)c1	-163	-289	-72	i	-55	i	-131	-311
Cc1ccc(Nc2nc(-c3cccnc3)cs2)cc1C	-196	-257	-164	i	-51	i	-52	-125
Cn1ncc2c(Nc3ccc(-c4ccccc4)cc3)ncnc21	-110	-436	-27	i	-45	i	x	-450
Cc1nn(-c2ccccc2)c(Cl)c1/C=N/Nc1nc2ccccc2[nH]1	-227	-371	-82	-7.3*	-6	i	-93	-268
COc1ccc(NS(=O)(=O)c2ccc(-c3cnc(C4CC4)o3)cc2)cc1OC	57*	17	36	i	41	25*	68*	x	TMEM16A reconf=34%*;HEK293 Ca mobil=i;YFP-HEK293 quench=-1;ClC-1 inh=-24
COC(=O)c1ccc(N2NC(=O)/C(=C/c3cc(OC)c(O)c(OC)c3)C2=O)cc1	2	21	-8	i	-3	i	x	x	TMEM16A reconf=i;HEK293 Ca mobil=i;YFP-HEK293 quench=-0.75;ClC-1 inh=-34
Cc1cccc(NC(=S)c2nc3ccccc3s2)c1	-173	-235	-25	i	-100	i	-103	x
C/C(=N\NC(=O)c1ccc(F)cc1)c1ccccn1	100*	-371	38	i	-93	i	-21	0
Cc1cccc2c(=O)n3c(cc12)-c1[nH]c2ccccc2c1CC3	x	x	x	i	x	x	x	x
COc1ccc(-c2ccc3sc4ccccc4c(=O)c3c2)cn1	-202	-301	x	i	-81	i	-127	-255
Cc1ccc(Nc2nc(-c3ccccc3)cs2)nc1	-248	i	-85	i	33	i	-151	-271
Cc1cccc(-c2noc(-c3ccc(Cl)cc3[N+](=O)[O-])n2)c1	-161	-187	-117	i	-151	i	-103	x
COc1cccc(NC(=O)COC(=O)C2CCCCC2)c1	-195	7	x	i	x	x	16	x
CC(=O)Nc1ccc(-c2cc3ccccc3o2)cc1	-159	-150	-117	i	-147	i	-81	x
Nc1nc(F)nc2c1ncn2[C@@H]1O[C@H](CO)[C@@H](O)[C@H]1O	93*	75*	x	i	122*	i	89*	92*
c1ccc(CNc2ccc3ccccc3n2)nc1	-130	-265	-142	i	-47	i	x	-194
Cc1nn(-c2ccccc2)c2sc(C(=O)O)cc12	3	-6	-11	i	-5	i	x	x
Cc1ccc(C(=O)CN2C(=O)c3ccccc3S2(=O)=O)cc1	81*	73*	57	i	109*	i	66*	51*
COc1ccc(/C=C2\N=C(SC)N(c3ccccc3OC)C2=O)cc1	18	i	40	i	-66	i	x	i
Cc1nn(-c2nc3ccccc3s2)c(C)c1Oc1ccccc1O	-194	i	-139	i	-77	i	-142	i
SMILES	Jurkat NFkB inh	697 NFkB inh	KLF5 inhibitor	ANO1 activ	aSyn 5UTR inh	TMEM16A inh	Jurkat NFkB conf	697 NFkB conf	others
Cc1cc(N2CCCCC2)n2ncc(-c3ccccc3)c2n1	-185	i	-60	i	56	i	-63	-418
CCOC(=O)Cn1c(-c2nonc2NC(=O)c2ccccc2F)nc2ccccc21	-66	i	21	i	18	i	x	i
COc1cccc(NC(=O)Nc2nc(-c3ccc(OC)c(OC)c3)cs2)c1	90*	56*	37	i	41	25*	14	3	TMEM16A reconf=20%*;HEK293 Ca mobil=i;YFP-HEK293 quench=-1.1;ClC-1 inh=-4
C=CCn1c(C)cc(C(=O)CN2C(=O)c3ccccc3S2(=O)=O)c1C	89*	66*	x	i	x	x	49*	45*
COc1ccc2nc(-c3ccc(F)cc3)sc2c1	-127	-311	x	i	-2	i	x	-404
Nc1cccc2c1C(=O)N(CCOc1ccccc1F)C2=O	-183	-319	33	i	30	i	-120	-360
N#Cc1c(NC(=O)c2ccccc2)sc2c1CCCCC2	-179	-280	-163	i	-16	i	-138	-237
COC(=O)c1ccc(NC(=O)C2CCN(C(=O)Nc3ccccc3)CC2)cc1	-22	0	x	i	x	x	x	x
